The list is not random: actives were taken first. Their share in the collection is about 2.9%.
NSD2 inh: inhibitors of human histone methyltransferase NSD2; O96028; inhibition, % at 12.5 µM; hit rate 0.54% among 310,000; NSD2 peptide methylation, AlphaScreen, 120 min; AID 743445; in the data active means inhibition above about 50%
PfHsp90 set2: reduces growth (ATP signal) of yeast expressing P. falciparum Hsp90; S. cerevisiae expressing PfHsp90, BacTiter-Glo ATP, 48 h; yeast lacking PDR1 and PDR3 efflux regulators; inhibition, % at 9.4 µM; hit rate 0.32% among 310,000;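 active means every replicate shows inhibition above about 80%, whatever the replicate mean, limit read from the data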
MITF TRPM1 inh: inhibitors of MITF-driven TRPM1 promoter in melanoma cells. AID 488899. inhibition, % at 12.5 µM. SK-MEL-5 TRPM1 promoter luciferase, 24 h. hit rate 0.83% among 330,000;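 active means mean inhibition across replicates of 60% or more, whatever share of single replicates reaches that level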
MITF TRPM1 HTS: activators of MITF-driven TRPM1 promoter activity in SK-MEL-5 cells | SK-MEL-5 TRPM1-promoter luciferase, 24 h; % of positive control, neutral wells = 0 | activation, % at 12.5 µM | hit rate 0.75% among 300,000;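 active means mean activation of at least 80% with every replicate also reaching 80%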
N-glyco inh: blocks N-linked glycosylation in D54 reporter cells | hit rate 0.23% among 360,000 | reporter increase, % at 12.5 µM | D54 ERlucT glycosylation luciferase reporter, 24 h; percent of 100 nM tunicamycin response | AID 588692;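 active means mean luciferase reporter signal, scaled so untreated is 0 and the glycosylation-blocking control 100, at or above a set limit in every replicate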;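 further: luciferase carries N-glycosylation sites so blocking glycosylation raises the light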
Wnt act: Wnt/beta-catenin pathway activation; hit rate 1.2% among 300,000; activation, % at 9.35 µM; Wnt/beta-catenin reporter cell assay, activator, plate reader; AID 743398; in the data active means activation above about 30%, passing the limit was not always enough
Each line names hits and unclear results; the compound was inactive in the other large screens.

O=C(COC(=O)CCCN1C(=O)c2ccccc2C1=O)Nc1cc(Cl)cc(Cl)c1	none (no result: Wnt act)
CCCN1CCCCC(NC(=O)OC(C)(C)C)C1=O (stereo not given)	none (no result: NSD2 inh, PfHsp90 set2, MITF TRPM1 inh, MITF TRPM1 HTS, N-glyco inh)
S=C1NC2=C(CCCC2=C2SCCS2)C(c2ccccc2)N1 (stereo not given)	N-glyco inh 414.5
Cn1nc(C(F)(F)F)cc1-c1ccc(/C=C(\C#N)C(=O)c2ccccc2)s1	none (no result: MITF TRPM1 HTS)
CCn1c(SC(C)C(=O)NC2CCCC2)nc2cc(S(N)(=O)=O)ccc21 (stereo not given)	Wnt act 48
CC(=O)Nc1sc(C)c(C)c1C(=O)OCC(=O)Nc1cccc(C)c1	N-glyco inh 66.2 (no result: PfHsp90 set2)
Cc1ccc(CNS(=O)(=O)c2cc3c(cc2C)NC(=O)CO3)cc1	none (no result: NSD2 inh, MITF TRPM1 inh, MITF TRPM1 HTS)
c1cncc(CSc2ccc(-c3cccnc3)nn2)c1	none
Cc1cccc(N2CCN(C(=O)c3cccc(N4CCCC4=O)c3)C(C)C2)c1 (stereo not given)	none
CCC(C(=O)Nc1cc(Cl)c(OC)cc1OC)c1ccccc1 (stereo not given)	none
Cc1ccc(NC(=O)CCOc2ccccc2)cc1	MITF TRPM1 HTS 90
Cc1ccc(S(=O)(=O)Nc2ccccc2-c2ccccc2)cc1	none
CCC(=O)Nc1cc(C(=O)OCC(=O)c2ccccc2Cl)ccc1C	Wnt act 35 (no result: MITF TRPM1 HTS)
CCc1cc2c(=O)c(-c3ccc4c(c3)OCCO4)coc2cc1OC(=O)c1ccco1	Wnt act 67.5 (no result: MITF TRPM1 HTS)
COc1cc2sc(NC(=O)c3ccco3)nc2cc1Cl	Wnt act inconclusive
CCCC[C@@H]1CNCCN1CCc1cc(C(F)(F)F)cc(C(F)(F)F)c1	none (no result: NSD2 inh)
CC(C)c1nnc(NC(=O)c2nc(S(=O)(=O)Cc3ccccc3)ncc2Cl)s1	MITF TRPM1 inh 83 (no result: NSD2 inh)
CC(=NNC(=O)c1cccs1)c1ccc2c(c1)OCCO2	MITF TRPM1 HTS 104.6, Wnt act inconclusive (no result: PfHsp90 set2)
CC(=NNS(=O)(=O)c1ccc([N+](=O)[O-])cc1)c1ccc(C)cc1	none (no result: NSD2 inh)
O=C(Nc1cc2c(cc1Br)OCCCO2)c1ccccc1	Wnt act 52
COC(=O)c1cnn(-c2cc(Oc3ccccc3)ncn2)c1N	none (no result: Wnt act)
CC1Oc2ccccc2C=C1/C=N/NC(=O)c1ccccc1 (stereo not given)	MITF TRPM1 HTS 89, Wnt act 37
CCn1c(COc2ccc(C)cc2)nnc1SCC(=O)Nc1ccc(C(=O)OC)cc1	none (no result: PfHsp90 set2, MITF TRPM1 inh, MITF TRPM1 HTS, N-glyco inh, Wnt act)
Cc1nn(Cc2c(F)c(F)c(F)c(F)c2F)c(C)c1NC(=O)c1c(-c2ccccc2)nn(-c2ccccc2)c1C	none (no result: Wnt act)
COc1ccc(Nc2oc(COc3cccc(C)c3)nc2C#N)cc1	Wnt act 43
COCCn1c(C)cc(C(=O)CSc2nc3ccccc3c(=O)n2Cc2ccco2)c1C	Wnt act 55
CC(C)C1N=C(c2ccc3c(c2)OCO3)CC(c2ccccc2O)N1 (stereo not given)	N-glyco inh 37 (no result: Wnt act)
O=C(CN1CCc2ccccc21)NN1CC(=O)N(c2ccc(Cl)cc2)CC1=O	none
CCCCC(=O)Nc1ccc2oc(-c3cccnc3)nc2c1	none (no result: Wnt act)
C/C=C/C(=O)N1CCc2cc(S(=O)(=O)N(C)Cc3ccco3)ccc21	none (no result: PfHsp90 set2, MITF TRPM1 inh, MITF TRPM1 HTS, N-glyco inh, Wnt act)
O=C(COc1ccccc1)Nc1nc2c(s1)CCCC2	MITF TRPM1 HTS 114
CCN1CCc2c(sc(NC(=O)C3COc4ccccc4O3)c2C(N)=O)C1 (stereo not given)	MITF TRPM1 HTS 86
CCN(CC)CCN1C(=O)/C(=C\c2ccc(Cl)c([N+](=O)[O-])c2)SC1=Nc1ccc(OC)cc1	MITF TRPM1 inh 94
O=C(/C=C/c1ccccc1)c1cc(Br)ccc(=O)c1O	PfHsp90 set2 82 (no result: Wnt act)
Cc1ccc2nc(NC(=O)CS(=O)(=O)Cc3ccccc3)sc2c1	Wnt act 40
COCCn1c(C)cc(C(=O)CSc2nnc(C)s2)c1C	MITF TRPM1 inh 67
COc1ccc(-c2cn3ccccc3n2)cc1[N+](=O)[O-]	none (no result: NSD2 inh, Wnt act)
O=C(CCl)Nc1cccc(Oc2ccccc2)c1	MITF TRPM1 inh 66 (no result: NSD2 inh)
O=c1c2ccccc2nc(/C=C/c2ccc([N+](=O)[O-])o2)n1CCCO	MITF TRPM1 inh 98 (no result: Wnt act)
CCc1ccc(NC(=O)CC2C(=O)Nc3c2c(=O)n(C)c(=O)n3C)cc1 (stereo not given)	none
O=c1c2ccccc2nc2sc(Nc3ccc(F)cc3)nn12	none (no result: NSD2 inh)
COc1ccc(C)c2sc(N(CCCN(C)C)C(=O)c3ccc(S(=O)(=O)N4CCc5ccccc5C4)cc3)nc12	MITF TRPM1 inh 96.0
CC(C)C(OC(=O)CN1C(=O)COc2ccccc21)C(=O)NC1CCCCC1 (stereo not given)	none

High-throughput results: PubChem, Broad Institute
